# Several values for one entry are separate records, joined by “and”; a condition that tells them apart may be missing. Equal values may be shown once. Screen size: about 390,000 compounds; about 4,700 (1.2%) were called active. Inconclusive results (about 4%) are left out. This is one part of a sample in which actives are shown more often than they occur. Unmarked numbers belong to inactive results. Calls come from the whole dose curve; as a rule, active = well fitted inhibition curve with a large enough effect; inconclusive = small, poorly fitted or top-dose-only effect, or another doubt; inactive = no such curve, though single readings can be large or run the other way.
# Target: DNA polymerase eta (Homo sapiens) (UniProt Q9Y253)
# Assay: qHTS for Inhibitors of Polymerase Eta
# Conditions: recombinant Pol eta, fluorescent DNA replication assay; series mostly up to 114 µM; activity change, negative = inhibition: at the top concentration
# Method in brief: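 Pol eta (10 nM) was preincubated with compounds for 15 min at room temperature, after which fluorescent replication substrate (50 nM final) was added to start the reaction. Fluorescence was read kinetically at 0 and 10 min.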
# % is set by controls: 0 for no effect and ±100 for the full control effect; potency is the fitted concentration of half-maximal effect.
# DNA polymerase eta (Homo sapiens), sequence (Q9Y253 whole entry, looked up): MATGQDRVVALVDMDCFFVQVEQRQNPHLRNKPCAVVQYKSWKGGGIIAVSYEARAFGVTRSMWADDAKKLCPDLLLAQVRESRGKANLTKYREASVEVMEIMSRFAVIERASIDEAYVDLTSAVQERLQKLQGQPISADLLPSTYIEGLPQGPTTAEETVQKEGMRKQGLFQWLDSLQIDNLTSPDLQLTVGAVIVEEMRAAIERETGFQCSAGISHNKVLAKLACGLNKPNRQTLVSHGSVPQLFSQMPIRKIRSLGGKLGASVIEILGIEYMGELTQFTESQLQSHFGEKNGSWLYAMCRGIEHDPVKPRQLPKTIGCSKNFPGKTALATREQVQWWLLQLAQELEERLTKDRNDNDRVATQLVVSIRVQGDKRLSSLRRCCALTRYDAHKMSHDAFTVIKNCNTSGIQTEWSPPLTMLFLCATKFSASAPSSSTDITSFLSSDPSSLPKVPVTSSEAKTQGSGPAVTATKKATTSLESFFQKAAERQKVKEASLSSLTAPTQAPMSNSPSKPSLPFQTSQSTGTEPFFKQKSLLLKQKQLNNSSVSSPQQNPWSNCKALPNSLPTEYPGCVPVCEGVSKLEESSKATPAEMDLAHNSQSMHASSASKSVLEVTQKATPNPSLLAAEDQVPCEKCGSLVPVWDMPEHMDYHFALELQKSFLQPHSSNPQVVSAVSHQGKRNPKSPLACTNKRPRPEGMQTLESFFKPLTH
SMILES,"activity change, negative = inhibition",Potency
Cc1nc2ccc(S(=O)(=O)N(CC(=O)Nc3ccc(F)cc3)Cc3ccccc3)cc2s1,-16.1%,–
CCN(CC)CCNc1ncnc2c1cnn2-c1cc(Cl)ccc1C,-10.7%,–
O=C(O)c1c(CNCc2cccc(F)c2)c2ccccc2n1Cc1ccccc1,-0.34%,–
Cc1cc(NC(=O)CSc2ncc(C(=O)Nc3ccc(Cl)cc3)c(=O)n2C)no1,-17%,–
C/C=C(\C)C(=O)N1CC2(CC(c3cccc(NC(=O)CCCCC)c3)=NO2)C[C@@H]1C(N)=O (some centres not stated),-3.29%,–
CC(C)c1ccc(Cn2c(COc3ccccc3)nc3ccccc32)cc1,-7.81%,–
CCCCN(C)S(=O)(=O)c1ccc(C(=O)Nc2sc3c(c2C(N)=O)CC(C)(C)NC3(C)C)cc1,5.33%,–
Cc1ccccc1C(=O)Nc1nnc(S(=O)(=O)N(C)c2ccc(Cl)cc2)s1,-1.26%,–
COc1ccc(NC(=O)c2ccco2)cc1NC(=O)COc1ccc(C)c(C)c1,–,89.1 µM (active)
Cc1ccc(-n2nc(C)c3c(C)cc(=O)n(CC(=O)Nc4ccc(C(C)C)cc4)c32)cc1,-4.68%,–
CN(C)C(CNC(=O)c1ccc(OCc2cn3ccccc3n2)cc1)c1ccco1 (configuration not stated),–,39.8 µM (active)
Cc1cc(-c2n[nH]c(=S)n2-c2ccc(C)c(C)c2)no1,-12.4%,–
COc1ccccc1CNc1nccn(-c2ccc(F)cc2)c1=O,-5.47%,–
Cn1nc(-c2ccccc2)c(-c2ccccc2)c(C(=O)Nc2ccc(S(N)(=O)=O)cc2)c1=O,-13.8%,–
Cc1ccc(N2NC(=O)/C(=C/C=C/c3ccco3)C2=O)cc1C,–,79.4 µM (active)
Cc1ccc(CN2CCC(CNC(=O)c3cnn(-c4ccccc4Cl)c3C3CCN(C(=O)OC(C)(C)C)CC3)CC2)cc1,-19.5%,–
NC(=O)C1CCN(C(=O)c2cccc(NC(=O)c3nsc4ccccc34)c2)CC1,-11%,–
CCN(CC)Cc1nc2sc(C)c(C)c2c(=O)[nH]1,-11.4%,–
Cc1cccc(OCCCC(=O)Nc2sc3c(c2C(N)=O)CCC(C)C3)c1 (configuration not stated),-9.18%,–
CCOC(=O)C1=C(c2ccccc2)NC(=O)NC1c1cc(OC)c(OC)cc1OC (configuration not stated),5.55%,–
O=C(CSCc1cnn(-c2ccccc2)c1-n1cccc1)NCc1ccc(Cl)cc1,-15.8%,–
CCOc1ccc(C(=O)Nc2ccc3nc4c(c(Nc5ccccc5OC)c3c2)CCCC4)cc1,-17%,–
CC(C)c1ccc2c(c1)c(SC(C)(C)C)c(CC(C)(C)C(=O)O)n2Cc1ccc(Cl)cc1,–,35.5 µM (active) and 25.1 µM (active)
Cc1ccc(C)c(Cn2c(C(=O)O)c(CNCc3cccs3)c3ccccc32)c1,-8.15%,–
Cc1ccc(C(=O)NCCSc2c(C)[nH]c3ccccc23)cc1C,-23.4%,–

SMILES,"activity change, negative = inhibition",Potency
O=C(COc1ccccc1F)OCc1cc(=O)n2nc(C3CCCCC3)sc2n1,-18%,–
CC(=O)c1ccc(NC(=O)c2nc(-c3ccc(C)cc3)n3c2CCCCC3)cc1,-12.9%,–
CCc1ccccc1OCC(=O)Nc1nnc(C2CC2)s1,-4.3%,–
C=C(C)C(=O)O[C@H]1C/C(C)=C\C(=O)/C=C(\C)[C@H](O)[C@@H]2OC(=O)C(=C)[C@@H]21,–,20 µM (active)
CC(=O)c1ccc(N2CCN(c3nc4c(S(=O)(=O)c5ccccc5)nnn4c4ccc(Cl)cc34)CC2)cc1,-14%,–
COC1=C/C(=C/c2c(N)n3nc(CC(=O)N4CCOCC4)sc3nc2=O)C=CC1=O,–,44.7 µM (active)
Cn1ccc(=Nc2ccc(NC(=O)c3ccc(N=c4ccn(C)c5ccc([N+](=O)[O-])cc45)cc3)cc2)cc1,–,5.62 µM (active)
O=Cc1ccc(OCc2cn3ccccc3n2)cc1,-5.21%,–
Cc1cccc(NC(=O)CSCC(=O)Nc2nnc(C3CC3)s2)c1,-5.45%,–
NC(=O)[C@H]1CC2(CC(c3cccc(NC(=O)[C@H]4CCC(=O)N4)c3)=NO2)CN1C(=O)c1ccccc1C(=O)c1ccccc1 (some centres not stated),9.03%,–
Fc1ccc(Nc2nc(SCc3ccccc3Cl)nc3ccccc23)cc1,-14.4%,–
O=C(CSC1=Nc2ccccc2C2=NC(CC(=O)NCc3ccco3)C(=O)N12)NCc1ccco1 (configuration not stated),–,15.8 µM (active)
COc1ccc(NC(=O)Cn2c(=O)n(CCC(C)C)c(=O)c3cccnc32)cc1Cl,-9.44%,–
CC(=O)c1ccc(S(=O)(=O)Nc2ccc(-c3ccc4nncn4n3)cc2)cc1,–,20 µM (active)
CCOC(=O)c1cccc(NC(=O)Cn2cnc3nc4c(cc3c2=O)CCCC4)c1,-5.34%,–
COc1ccc(CNC(=O)c2cc3c(-c4ccccc4F)nn(C)c3s2)c(OC)c1,-15.6%,–
CCOc1ccc(-n2nc3ccc(NC(=O)c4ccc(OC)c(Cl)c4)cc3n2)cc1,-1.51%,–
Cc1ccc(O)c(/C=N/NC(=O)COc2ccc3c(C)cc(=O)oc3c2)c1,–,50.1 µM (active)
Cc1ccc(-n2ncc3c(NCCCn4ccnc4)ncnc32)cc1Cl,-18.1%,–
O=C(Nc1ccc(-c2ccc3nncn3n2)cc1)C1CCCCC1,-13.9%,–
Cc1ccc(C)c(N2CCN(CCCNC(=O)Nc3ccc(Cl)cc3)CC2)c1,-17.8%,–
COc1ccc(CCOC2OC(CO)C(OC(=O)/C=C/c3ccc(O)c(OC)c3)C(O[C@H]3O[C@@H](C)[C@H](O)[C@@H](O)[C@H]3O)C2O)cc1O (some centres not stated),3.88%,–
COc1ccccc1CNC(=O)C(=O)NCC(c1cccs1)S(=O)(=O)c1cccs1 (configuration not stated),-12.4%,–
COc1ccccc1N1CC(C(=O)Nc2nnc(SCC(=O)NC(C)C)s2)CC1=O (configuration not stated),4.61%,–
Cc1nc(C)c(-c2nnc(-c3cccc(S(=O)(=O)N(C)C)c3)o2)cc1C(=O)NN,-1.81%,–

SMILES,"activity change, negative = inhibition",Potency
CC(C)S(=O)(=O)c1oc(-c2ccc(F)cc2)nc1S(=O)(=O)c1ccc(F)cc1,-22.2%,–
Cc1ccc(-c2cc(-c3coc4ccccc4c3=O)c3c(n2)-c2cc(Cl)ccc2OC3)cc1,-2.19%,–
COc1ccc(OC)c(CCNC(=O)CCCn2c(=O)c3cccn3c3cccnc32)c1,-8.68%,–
CCc1nn(CC(=O)NCC(C)c2ccccc2)c(=O)c2cc3occc3n12 (configuration not stated),-12.9%,–
Cc1ccc(C(=O)Oc2coc(CSc3nnc(NC(=O)c4cccs4)s3)cc2=O)cc1C,–,7.94 µM (active)
Cc1ccc(-c2nc(SCc3ccc(Br)cc3)n3[nH]c(=O)cc3n2)cc1,–,20 µM (active)
COc1ccccc1N1CC(C(=O)Nc2nnc(SCC(=O)NCC3CCCO3)s2)CC1=O (configuration not stated),-20%,–
Cc1ccc(NC(=O)c2oc3ccccc3c2C)c([N+](=O)[O-])c1,6.13%,–
Cc1ccccc1-c1nc2scc(CCNC(=O)C(=O)Nc3ccc(F)cc3F)n2n1,-18.1%,–
CC(=O)Nc1ccc(NC(=O)c2cc3sccc3n2Cc2ccc(F)cc2)cc1,-25.1%,–
Cc1ccc(NC(=O)c2ccc3[nH]c(C)cc(=O)c3c2)c(C)c1,-3.29%,–
COc1ccc(CCNC(=O)c2c3c(nc4ccccc24)C(=O)N(C2CCCCC2)C3)cc1OC,-22.1%,–
CN(C(=O)CSc1nnc(NC(=O)Nc2ccccc2)s1)c1ccccc1,-5.03%,–
CCOC(=O)c1c(C)[nH]c(CCC(=O)NCCCN2CCN(c3cc(C)ccc3C)CC2)c1C,-20.8%,–
Cc1ccc(CNC(=O)c2c(O)nc3c(C)cccn3c2=O)cc1,-8.77%,–
O=C1/C(=C\c2cccnc2)CN(Cc2ccccc2)C/C1=C\c1cccnc1,–,50.1 µM (active)
CCCN1C(=O)C(O)(CC(=O)c2ccc(CC)cc2)c2cc(Br)ccc21 (configuration not stated),-2.45%,–
Cc1cccc(NC(=O)CSc2nc3c(oc4ccccc43)c(=O)n2-c2ccc(F)cc2)c1,-18.2%,–
CC(C)(C)n1c(=O)[nH]c2c(c1=O)CCC2,-3.5%,–
COc1ccc(CCNC(=O)CSc2nc(-c3ccc(OC)c(OC)c3)ccc2C#N)cc1,-16.6%,–
O=C(Nc1ccc(F)cc1F)c1ccc2c(=O)n3c(nc2c1)CCCCC3,7.2%,–
Cc1ccsc1C(=O)NCCc1ccco1,–,22.4 µM (active)
COC(=O)c1c(NC(=O)c2ccc(Cl)c(Cl)c2)sc2c1CCCC2,-18.5%,–
CC(c1nnc(SCC(=O)Nc2sccc2C#N)n1-c1ccc(Cl)cc1)N(C)C (configuration not stated),8.96%,–
Cc1cc(=O)n2[nH]c(-c3sccc3-n3c(C)ccc3C)cc2n1,–,22.4 µM (active)

SMILES,"activity change, negative = inhibition",Potency
Cn1c(=O)sc2cc(NS(=O)(=O)c3ccc(C(C)(C)C)cc3)ccc21,-13.2%,–
COc1ccc(Cn2ccnc2SCC(=O)Nc2ccc3c(c2)OCO3)cc1,-9.75%,–
CCNS(=O)(=O)c1cc(-c2nnc(Nc3cccc(C(F)(F)F)c3)c3ccccc23)ccc1C,-18.4%,–
NC(CSC(c1ccccc1)(c1ccccc1)c1ccc(-c2ccccc2)cc1)C(=O)O (configuration not stated),–,25.1 µM (active)
O=S(=O)(Nc1ccc2[nH]ncc2c1)c1ccccc1Cl,-4.53%,–
COc1ccc(C)cc1NC(=O)CN1c2cccc3cccc(c23)S1(=O)=O,-8.64%,–
CN(C)C(CNC(=O)CCCOc1ccccc1)c1ccco1 (configuration not stated),1.86%,–
CC(=O)Nc1ccc(S(=O)(=O)Nc2ccc(-c3ccc4nnc(C)n4n3)cc2)cc1,-16.5%,–
Cc1cccc(NC(=O)CSc2nc3c(c(=O)[nH]2)CCCC3)c1C,1.98%,–
C=CCC1=C/C(=C\c2c(N)n3nc(CC(=O)N4CCOCC4)sc3nc2=O)C=C(OC)C1=O,–,31.6 µM (active)
CCc1nc2cccnc2n1-c1ccc(C(=O)O)cc1,–,20 µM (active)
O=C(Nc1ccc(OC(F)(F)F)cc1)C1CCCN(S(=O)(=O)c2ccc(Br)s2)C1 (configuration not stated),-15.9%,–
CCOc1ccc(CNC(=O)c2cc(-c3ccc(Cl)s3)nc3ccccc23)cc1,-8.47%,–
COC(=O)c1ccc(Cn2c(SCC(=O)N(C)c3ccccc3)nc3ccccc32)cc1,-3.59%,–
CCOC(=O)CSC1=Nc2ccccc2C2=NC(CCC(=O)NCc3ccc(F)cc3)C(=O)N12 (configuration not stated),3.45%,–
COc1ccc(CCNC(=O)Cn2c(=O)cc(C(F)(F)F)c3c(C)nn(C)c32)c(OC)c1,-11.4%,–
Cc1nc2c(c(C)nn2-c2ccccc2)c(C)c1CCC(=O)NCCc1ccc(Cl)cc1,-13.9%,–
O=C(O)C1=C[C@H](c2cccs2)C[C@H](OCCCCO)O1,12.9%,–
CCCc1nn2c(=O)cc(COC(=O)c3ccc(NC(=O)C(C)Oc4ccccc4)cc3)nc2s1 (configuration not stated),-0.486%,–
O=C(C1=C(O)C(=O)N(c2ncccn2)C1c1cccs1)c1ccco1 (configuration not stated),–,79.4 µM (active)
Cc1c(C(=O)N2CCCC2)oc2c1-c1nn(CC(=O)NCc3ccc(OC(C)C)cc3)cc1CC2,-18.6%,–
Clc1ccc(CSc2nncn3c2cc2occc23)cc1,-28.9%,–
